Sampled rows, rich in hits. Any-hit rate of the full collection: about 5.3%.
Tau fibril FP: inhibitors of human tau fibril formation; P10636; K18 P301L tau heparin fibrillization, Alexa594 FP, 6 h; Potency, µM (titrated, usually from 57.7 µM), for inactives: at the highest dose activity, negative = inhibition, most hits filed as inhibitors; hit rate 0.39% among 280,000; note: potency is the fitted concentration of half-maximal effect; nearly all actives have a fitted effect of over 55% in size
Target sequence (P10636 561-689 P618L limits assumed): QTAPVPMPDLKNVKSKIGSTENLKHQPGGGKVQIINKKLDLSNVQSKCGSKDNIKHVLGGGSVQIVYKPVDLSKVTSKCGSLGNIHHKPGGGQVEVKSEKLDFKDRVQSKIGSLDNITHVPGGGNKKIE
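K18 P301L tau (15 uM unlabeled/0.24 uM Alexa 594-labeled, final) + compound + heparin 20 uM final; 100 mM NaOAc pH 7; 6 hr 37 C; ThT 30 uM final added, 1 hr RT; FP ex 555/em 632 nm.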
JMJD2E inh: inhibitors of human JMJD2E histone demethylase. B2RXH2. JMJD2E catalytic domain, FDH-coupled NADH fluorescence (FDH is formaldehyde dehydrogenase). Potency, µM (top dose mostly 57.1 µM), for the others: at the highest dose activity change, negative = inhibition, actives largely listed as inhibitors. hit rate 1.6% among 230,000. AID 2147; active = well fitted inhibition curve with a large enough effect, not every such curve was filed as active; inconclusive = small, poorly fitted or top-dose-only effect, or another doubt; inactive = no such curve, though single readings can be large or run the other way;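 note: potency is the fitted concentration of half-maximal effect; 0% = wells with enzyme and -100% = buffer wells without enzyme; nearly all actives have a fitted effect of over 50% in size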
Target sequence (B2RXH2 1-337 limits assumed): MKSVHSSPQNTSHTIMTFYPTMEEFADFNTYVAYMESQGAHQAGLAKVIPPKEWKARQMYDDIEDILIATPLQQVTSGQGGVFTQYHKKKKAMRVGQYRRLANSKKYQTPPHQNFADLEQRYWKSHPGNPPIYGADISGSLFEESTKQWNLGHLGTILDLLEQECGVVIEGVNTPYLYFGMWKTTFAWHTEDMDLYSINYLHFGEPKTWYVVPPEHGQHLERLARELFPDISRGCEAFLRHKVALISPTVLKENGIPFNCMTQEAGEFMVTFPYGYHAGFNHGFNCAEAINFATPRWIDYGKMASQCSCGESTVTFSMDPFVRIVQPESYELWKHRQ
Tau ThT inhib: blocks human tau fibril formation measured by thioflavin T; P10636; recombinant tau K18 P301L, heparin-induced fibrillization, ThT fluorescence; Potency, µM (series often up to 57.4 µM), inactives show at the highest dose activity, negative = inhibition, actives largely listed as inhibitors; hit rate 2.1% among 270,000; AID 1460; note: potency is the fitted concentration of half-maximal effect; nearly all actives have a fitted effect of over 55% in size
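Heparin-induced fibrillization of the P301L-mutant K18 repeat-domain fragment of human tau was followed by ThT binding in quantitative high-throughput format.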
Sfp PPTase inh: Sfp phosphopantetheinyl transferase inhibition | Q9F4F7 | Biochemical Sfp PPTase activity, qHTS | Potency, µM, for inactives: largest response in the series, negative = inhibition, most hits filed as inhibitors | hit rate 3.5% among 310,000 | AID 1490;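 note: the enzyme is Sfp with the accession as filed and its product quenches rhodamine fluorescence; potency is the fitted concentration of half-maximal effect; 0% = enzyme reaction without inhibitor and -100% = no enzyme wells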
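Fluorescence-quenching assay: 15 nM Sfp-PPTase preincubated 15 min at room temperature with compound, then 5 uM rhodamine-CoA and 12.5 uM BHQ-2-labelled YbbR peptide added. Fluorescence (ex 525/em 598 nm) read at start and after 30 min; difference gives rate.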
FBPA coupling cs: inhibits coupling enzyme system, counter-screen for aldolase hits; hit rate 0.67% among 290,000; activity change, negative = inhibition, % at 58.2 µM, hits read low; AID 2472; coupling enzyme system counterscreen, AmpLite Red fluorescence; in the data active = activity change below about -30%
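Counterscreen lacking aldolase: glyceraldehyde-3-phosphate coupling-enzyme reagent preincubated 10 min at RT with compound (at 57.5 uM final), then substrate/coupling system with AmpLite Red added; fluorescence read at 525/598 nm after 20 min RT.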
Tau fluor counter: counter-screen for tau fibril formation inhibitors; Potency, µM (top dose mostly 57.7 µM), without a hit: at the highest dose activity change, negative = decrease; hit rate 0.93% among 280,000; tau K18 P301L Alexa594 fluorescence, heparin fibrillization; note: potency is the fitted concentration of half-maximal effect; nearly all actives have a fitted effect of over 55% in size
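Human tau K18 P301L (15 uM unlabeled, 0.24 uM Alexa 594-labeled) in 100 mM sodium acetate pH 7 with 20 uM heparin, 6 hr at 37 C. ThT 30 uM added, 1 hr ambient; Alexa 594 FP and total fluorescence read at 555/632 nm.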
* = called active by the depositor; ? = inconclusive; nt = no result given; [ ] = dose if it differs, or a comment. Unless noted, calls come from the whole dose curve; as a rule, active = well fitted curve in the direction sought with a large enough effect; inconclusive = small, poorly fitted or top-dose-only effect, or another doubt; inactive = no such curve, though single readings can be large; an effect the other way counts as inactive or inconclusive. Unless noted, % is set by controls: 0 for no effect and ±100 for the full control effect.

SMILES	Tau fibril FP	JMJD2E inh	Tau ThT inhib	Sfp PPTase inh	FBPA coupling cs	Tau fluor counter
COc1cc(N/N=C/c2ccccc2O)ncn1	2%	25µM*	7%	2%	-1	3%
O=S(=O)(c1ccc(Br)cc1)N1CCn2cccc2C1c1ccc(Br)cc1 (stereo unspecified)	?	nt	-8%	nt	nt	-22%
CCCNC(=O)NCCc1c(C)[nH]c2ccccc12	-2%	-5%	-8%	25%	-1	-5%
COc1ccc(C(=O)/C=C/c2cn(CC(O)CN3CCc4ccccc43)c3ccccc23)cc1OC (stereo unspecified)	6%	nt	?	nt	nt	?
CCCCc1cc2c(cn1)=C(OC(=O)C1CCCC1)C(C)(OC(=O)CC)C(=O)C=2 (stereo unspecified)	1%[11.6 µM]	14%[11.4 µM]	?	10%	-4	-8%[11.6 µM]
O=C(NC(NC(=S)Nc1ccccc1C(=O)O)C(Cl)(Cl)Cl)c1ccccc1 (stereo unspecified)	1%	?	-12%	35µM*	1	0%
O=C(N/N=C/c1cccc(OC(=O)c2ccc3c(c2)OCO3)c1)c1cncc(Br)c1	?	-8%	?	?	-1	?
Cc1c(Cc2ccccc2)c(=O)oc2c(O)c(O)ccc12	-5%	3.2µM*	?	-22%	-18	-29%
CCSc1nc2sc3c(c2c2[n+]1CC(CBr)O2)CCCC3 (stereo unspecified)	-3%	?	-26%	50µM*	4	-27%
COc1ccc(NC(=O)c2cc(S(=O)(=O)N3CCOCC3)ccc2N2CCOCC2)cc1	nt	nt	nt	17%	nt	nt
O=[N+]([O-])c1cccc(Cl)c1N1CCOCC1	-3%	-1%	-2%	-9%	1	7%
CC(=O)c1cccc(NC(=O)c2csc3c2CCCCC3)c1	2%	3%	-8%	9%	-5	-26%
COc1cc(/C=N/Nc2cccc3cccnc23)cc(OC)c1O	7%	?	?	50µM*	-1	?
N#CC1=C(N)SC(N)=C(C#N)C1c1cccc(O)c1	?	?	?	79µM*	-32*	-23%
CCCc1cc(N2CCN(C(=O)c3ccco3)CC2)n2c(nc3ccccc32)c1C#N	1%	?	-17%	56µM*	4	-9%
CN=c1scc(C)n1/N=C/c1ccc2c(c1)OCO2	3%	1%	11µM*	-5%	-3	?
COc1cccc(/C=C2\CC(C)Cc3c2nc2ccccc2c3C(=O)O)c1OC (stereo unspecified)	nt	nt	nt	32µM*	4	nt
COc1ccc(-c2nc(C#N)c(NCCCN3CCOCC3)o2)cc1	0%	5µM*	-13%	1%	-5	-16%
Cc1nn(-c2ccc(N3CCCC3)nn2)c(C)c1CCC(=O)N1CCN(c2ccccc2F)CC1	?	nt	-16%	nt	nt	-6%
CCCCn1c(N)c(-c2nc3ccccc3s2)c2c([N+](=O)[O-])nn(C)c(=O)c21	8%	11%	14µM*	?	0	?
COc1ccc2nc3sc(C(=O)NCCc4ccc(Cl)cc4)cc3cc2c1	-15%	nt	?	nt	nt	-2%
CCn1c(SCC(=O)c2ccc(O)c(O)c2)nnc1-c1ccc(C)cc1	-4%	25µM*	?	-16%	1	-20%
Cc1cc(C)nc(NN2C(=O)C=CC2=O)n1	nt	nt	nt	14µM*	4	nt
Cc1c(Cl)cccc1NC(=O)Nc1nnc(N(C)C2CCCCC2)s1	6%	nt	-18%	nt	nt	0%
COC(=O)C/C=C\[C@@H](C)[C@@H](/C=N\O[C@@H](C)CN1CCCCc2nc(C)c(C)cc21)NS(=O)(=O)c1ccc(C)cc1	-2%[11.6 µM]	nt	-15%[11.5 µM]	4%	2	-21%[11.6 µM]
SMILES	Tau fibril FP	JMJD2E inh	Tau ThT inhib	Sfp PPTase inh	FBPA coupling cs	Tau fluor counter
Cc1ccc(CN2C(=O)N/C(=C/c3ccc(-c4ccc(C(=O)O)cc4)o3)C2=O)cc1	-2%	?	nt	18µM*	7	?
CC1=NOC(=O)/C1=C\c1ccc(-c2ccc(Br)cc2)o1	2%	?	28µM*	45µM*	1	-30%
CC(Sc1cccc[n+]1[O-])C(=O)Nc1cccc([N+](=O)[O-])c1 (stereo unspecified)	-7%	6%	-2%	-13%	1	-7%
CCOC(=O)c1c(CN(C)C)n(C)c2c(O)c(N=NC(N)=O)c3ccc(Br)cc3c12	nt	nt	nt	7%	-31*	nt
CC(=O)N(CCC(Cc1ccccc1)c1ccc2c(c1)OCO2)Cc1ccccc1F (stereo unspecified)	-3%	0%	?	71µM*	4	-23%
Cc1ccc(C)c(S(=O)(=O)Nc2ccc3[nH]c(=O)[nH]c3c2)c1	nt	nt	nt	-3%	-2	nt
CC(C)OC(=O)c1c(NC(=O)c2cc3nc(-c4ccccc4)cc(C(F)(F)F)n3n2)sc2c1CCCC2	-6%	nt	?	nt	nt	-14%
CSCC[C@H](NC(=O)[C@@H](NC(=O)[C@H](CCC(=O)O)NC(=O)[C@H](CCSC)NC(=O)[C@H](CC(N)=O)NC(=O)[C@H](CCC(=O)O)NC(=O)[C@H](CC(N)=O)NC(=O)[C@H](CO)NC(=O)[C@H](C)N)[C@@H](C)O)C(=O)O	nt	nt	nt	-3%	-3	nt
CC(=O)c1ccc(NC(=O)c2sc(-n3nc(C)c(Cc4ccccc4)c3C)nc2C)cc1	3%	nt	-3%	nt	nt	-18%
CCOc1ccc(C(=O)Nc2ccccc2OCc2cc(=O)n3ccccc3n2)cc1	-4%	nt	4%	nt	nt	-6%
Cc1ccccc1N/N=C/c1sc(=O)n(Cc2cccc(C(=O)O)c2)c1Cl	-7%	?	28µM*	?	6	?
O=C(NCCN1CCOCC1)c1cc(Cl)ccc1Cl	nt	nt	nt	1%	2	nt
O=C(Cn1cc(S(=O)(=O)N2CCN(c3ccccc3F)CC2)c2ccccc2c1=O)Nc1cccc(C(F)(F)F)c1	14µM*	nt	4%	nt	nt	-25%
CCOC(=O)c1ccc(NC(=O)Cn2cc(C(=O)c3cccs3)c3ccccc32)cc1	16µM*	nt	-11%	nt	nt	?
Cc1ncc(CO)c(/C=N/NC(=O)c2cc(O)c(O)c(O)c2)c1O	-16%	13µM*	?	20µM*	-14	?
CC(=O)OC1OCCOC1NC(=S)Nc1cccc(C(F)(F)F)c1 (stereo unspecified)	-1%	2%	-4%	-23%	1	-4%
CN(C)c1ccc(C(=S)N2CCCCCC2)cc1	?	-6%	25µM*	45µM*	-2	?

Screens (PubChem BioAssay)
